Assay results from PubChem BioAssay AID1508600 (Functional Genomics Laboratory (NCATS/FGL), 2020).
The campaign covered roughly 53,000 sequences. About 3,700 (7%) were called active. The entries come from a sample that favours actives as a whole. Values without a mark were called inactive.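 The calls were made as follows: active = gene knockdowns whose robust z-score for IL-1 alpha signal is at least 2 or at most -2, so actives lie on both sides; inactive = the rest.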

Assay: Components of the Cytosolic LPS Sensing Pathway: Gene Identification via Genome-wide siRNA Screen
Details: RAW264.7 macrophages, IL-1a HTRF, actives lie on both sides, screened at 100 nM (by protocol), cells primed 5 h with Pam3CSK4 first
From the text: Non-canonical inflammasome activation by cytosolic LPS is a critical component of the host response to Gram-negative bacterial infection, however we lack a comprehensive understanding of the cellular processes that control this pathway. Here we describe a genome-wide siRNA screen to identify genes regulating the mouse macrophage IL-1 alpha response to cytosolic LPS.
RAW264.7 cells were maintained in complete DMEM media, comprising DMEM with 4.5 g/L glucose, 10% FBS (Gemini Bio-Products, West Sacramento, CA), 2 mM Glutamine (Lonza) and 20 mM HEPES (Lonza), hereafter complete DMEM.
The RNAi screen was conducted in 384-well format using the Ambion Silencer Mouse Genome siRNA Library (#4391425), which consists of three unique, nonoverlapping, nonpooled siRNAs for each of 17,000 gene targets. siRNA reagents ([…]) were stamped into 384-well white flat-bottom microplates (Corning, 3570) using a Velocity11 VPrep liquid handling system (Agilent) integrated into a BioCel robotic platform (Agilent) in columns 1-22, leaving columns 23-24 empty for negative (Ambion, Negative control #1) and positive (mouse Casp4) controls, respectively. The median value of each plate's negative control column was used to normalize sample wells, and the positive control was used to assess transfection efficiency and assay performance.
Lipofectamine RNAiMAX Transfection Reagent ([…]; Invitrogen) was added in […] serum-free, antibiotic-free media to plate wells using a Thermo Scientific Matrix WellMate and Microplate Stacker. Plates were incubated for 45 min at room temperature to allow for the sufficient formation of siRNA-lipid complexes. Cells were seeded at a density of 1x10^4 cells per well in 20 microL media containing 20% (vol/vol) FBS without antibiotics. The final concentration of siRNA in each well was 100 nM. Cells were cultured for 48h at 37 degrees C in 5% CO2 before addition of […] of TLR ligand Pam3CSK4 for 5 hours. The medium was then removed, replaced with […] growth media and cell were transfected with […] of LipidA and TransIT-TKO (Mirus) for 24 hour. At the end of the LipidA treatment, […] of supernatant was transferred to a 384 Greiner Bio-one non-binding low volume plate and […] of IL-1a HTRF reagent (Cisbio, 62MIL1APEH) was added and incubated at room temperature overnight. The plates were read on an EnVision plate reader (PerkinElmer). Cell viability was measured by adding 20ul Cell Titer Glo to the original plate and running a luminescence read on the EnVision. The quantified IL-1a signal for each siRNA gene-targeted well was divided by the median of the negative control wells and multiplied by 100 to achieve a negative control normalized value for each well/siRNA. This normalized value was then used to generate a robust z-score by first taking the log of each value and then by subtracting the median and dividing by the […].

Row | Sequence | z-score
1 | UGGACUUGCUUCUCACAUCTT against Olfr694 | -2.22 (active)
2 | CCAGUGGAGUAAACUGUAATT against Ltbp1 | 2.24 (active)
3 | GCAUCGAAAAUCUUUCCAATT against Fibcd1 | 1.6
4 | CGACUGGAAAAAGAUUGGGTT against Ttf1 | -0.219
5 | GGGAGCAAACGAGAAGAUATT against Gjd2 | 4.09 (active)
6 | GGUUUUGGAAAAAGUGGAUTT against Chp1 | -0.867
7 | GCUCUGUUACUAUUUGAAUTT against Cts6 | 0.137
8 | GGUUUGCCUGUGCUGAUAUTT against Olfr549 | -0.617
9 | AAAAAUGUCGGAUUCCCAATT against Adgrf3 | -0.121
10 | GCAAGCAAUAGAGGAACCUTT against Rnf38 | 0.0643
11 | GGAGUUUGGAAUAAAAAGGTT against Flt3 | -0.173
12 | GGUAGUGAAUGAACUCUUUTT against Bcl2l1 | -1.41
13 | GGAUGGGUUUGAUCUUAAUTT against Il13ra2 | 0.519
14 | GCAUAUGGCACCACAUUGUTT against Psg25 | 0.0646
15 | GGAUAGUUUGGUAAUGAAATT against Cds1 | -0.748
16 | GGAAGAAUAAAGUGCUUUGTT against Chga | 2.27 (active)
17 | GGUGAAAGAGAAGACUGAATT against Aimp1 | -0.418
18 | GGUGAAGAUCUGAUAAGAATT against Epb41 | -1.44
19 | CUACAGUGGCAAUAAUAUUTT against Rpl30 | 0.425
20 | GGAAGGAUCUAAUCUUUUUTT against Vamp2 | 1.56
21 | GGGCAACUAUCUUCAAAAATT against Nxnl2 | 0.328
22 | CCCUGGGCAGUUUGCAUGUTT against Dgcr2 | 0.815

Row | Sequence | z-score
23 | CGCAAUGCUGGAUUAUUUATT against Ceacam2 | 0.628
24 | GGAGAAAUUGCCUUUGAUCTT against Pdik1l | 0.416
25 | UCACUUGUACCAAAAAUGATT against Adcy1 | -1.43
26 | GCAUCGUUAUGCGCCUCACTT against Neurog2 | 0.297
27 | GCCCAUUGUAUGACUGCCGTT against Gfra2 | 3.21 (active)
28 | CGGGAAUAAGAUCUUUCUGTT against Zbtb22 | 1.43
29 | CGAACAGUGCUUCGUAUGUTT against Lims1 | -1.04
30 | GGUUGUGCAGUUUUAUUUCTT against Tceal1 | -0.176
31 | GGUGGCGGGAGAUGUUUUUTT against Pex6 | 0.85
32 | CCAUUAACGUAAAUUCUGUTT against Ankrd13c | -0.971
33 | CCACAUACUCUAAUGAAGUTT against Casp1 | 0.176
34 | GGAUUUAUUUAUGUCUUCCTT against Slc17a1 | 0.0643
35 | GGAAGACAAAGAUUCUAGUTT against Abcc1 | -1.06
36 | GGAAUAUUCAGAAUCCCUCTT against Tnfaip8l3 | -0.762
37 | GGAUGUAUGCCAAAGAAUUTT against Fmo5 | -0.0456
38 | CGUCUACCCGGAAUUUCAGTT against Sdha | -1.42
39 | GGUGUCCAAUUGCCCUAUCTT against Tnfrsf12a | -1.98
40 | GGCGAUUUACAAGCUGAAGTT against Guca1b | 0.566
41 | GGAGUAUGUCCAUUGUCACTT against Vmn1r230 | -2.54 (active)
42 | GGAAUGCAAAAAACUCUGGTT against Gzmg | 0.906
43 | GGAAGACCUUCAGAGAGAATT against Ell2 | 4.25 (active)
44 | GCAAUGACAGAACAUACAGTT against Cts7 | 1.67

Row | Sequence | z-score
45 | GGCGGUUCAAAUGUCCUCATT against Fut2 | -2.02 (active)
46 | CCCUUGAUUAAGUGGAUUATT against Tgfa | 1.19
47 | CCUUGGGACUGACUGUAAGTT against Ptrh2 | -0.887
48 | GCUACAGAACCUGCUCUACTT against Thoc5 | 0.391
49 | GCCAGUUAUCACUUAACCCTT against Cmc1 | -0.514
50 | GGCUAUAAAAGCACAGUUUTT against Slc25a26 | -0.61
51 | GGAUUUUCAUCGUGCUUUGTT against Necab3 | 1.23
52 | GGACAAAGUGAAUUAUAGCTT against Tmem123 | 1.12
53 | GGUGUUCAAAAUUCCUGCCTT against Mbl2 | 0.0864
54 | GCCUCUUAAUGCUUUUGUATT against Sfxn1 | -0.272
55 | GGACUUUUGUGUAUAGUUATT against Smad1 | 1.59
56 | GGCUUCCACGUAAUUGUCCTT against Six3os1 | 0.649
57 | GGAUAGACAGAAAUUCUCATT against Flot1 | 1.43
58 | GGCUAACUUUAGUGAGGUATT against 3110070M22Rik | 0.233
59 | GGUAUCAGGUACCAACGACTT against Cpne6 | 0.768
60 | GGAAGCUAUAUAUCAAGAATT against Tcea1 | 0.69
61 | CCCAGCAGAAUAACUGCCATT against Pantr1 | 2.55 (active)
62 | CCUUAGGUACUCUAAGGAATT against D1Pas1 | -0.109
63 | GCAGUCCUCGUCCUCAAAGTT against Btbd10 | 2.16 (active)
64 | GCAAUUUCUGUGUGAAGAATT against Ahcyl1 | -0.705
65 | GGAAAAGCUACCUGUGUCATT against Tril | -1.88
66 | CCCUAACUACUUCAUGAAUTT against Paip1 | -2.11 (active)

Row | Sequence | z-score
67 | CCAGUAGCACGUGUUAUUUTT against Rbmy | 0.0944
68 | GGCCAGCAAAACAAAUGACTT against Slc34a2 | -1.01
69 | GGACAAUUAACGAUCCCACTT against Pdxp | -2.58 (active)
70 | GCAGAGACUCCAAAGCUCATT against Chd4 | -2 (active)
71 | GGACAUUGUCAAUAUGCUCTT against Pygm | 0.633
72 | CCCUGGAUUGAGGAUCGUUTT against Mrgpra8 | -1.14
73 | CCCAGGUAGUAUACAAGGUTT against Pcdh1 | 2.42 (active)
74 | GGGAUCAAUUUUGAAGAAUTT against Jmjd4 | -0.398
75 | GGAUGAAGUUCUUUUUCAATT against Pdcd11 | 2.28 (active)
76 | CCACGUGAAGGAGAGAUGATT against Mob2 | 1.39
77 | GGCUGUUCGUGCAAGCCUATT against Bahcc1 | 0.544
78 | GGUUAAGGAGAAAUGUGAUTT against Mob3a | -0.0804
79 | CCUUUGCCUAUGUUUACCATT against Ropn1l | 0.851
80 | AGAGAGAUAUUGUUCAUCATT against Psg22 | 0.11
81 | GGCAAAUUUUUGGAGAUGUTT against Hspa4 | 0.931
82 | CCUGAUGCAACACAGGUCCTT against Zbtb26 | 0.352
83 | GGUCAAAGAUGGAGUAAAUTT against Tmem87a | -2.31 (active)
84 | GGGCUUCUUCUGCUAUGACTT against Plppr2 | -2.2 (active)
85 | GGAUGAGGUGAUUAAAGAATT against Cd9 | 2.38 (active)
86 | GCCAAACGAACAACAAAACTT against Chrm3 | -0.166
87 | GGACUGAGUCAGAUUUACATT against Foxn2 | -0.622
88 | GGCAAUCAGCAUACCAACUTT against Thbs2 | -1.87

Row | Sequence | z-score
89 | GGAUACACACAGAGAAUAUTT against Arhgef10l | 0.161
90 | GGGUUUCUGACCCUUGGUUTT against Vmn1r220 | -1.42
91 | GGCUGGUUUAUUUGUGGACTT against Cemip2 | 0.574
92 | CCUGUUCUGUUAUCAACGGTT against Plxdc1 | 0.123
93 | GCACAACUUAUGACUGAAATT against Emc4 | 1.66
94 | GGAUAGCUGCCAACACUACTT against Baiap2l2 | -0.689
95 | GGCAAAUGGAAAAUUCUGCTT against Rlim | 0.982
96 | GGCACUGUGGUGUAAAUCCTT against Nnt | -1.53
97 | GGCUUUAAGAUCACACAAATT against Snrpa | 2.09 (active)
98 | GGCCAUAUUUGUGACUGUGTT against Hao1 | -1.58
99 | GGCAAACCAGGAAAAGGUCTT against Abhd2 | -2.33 (active)
100 | GGCCACUGACCAUGAAGAATT against Gata2 | -0.289
101 | GGAAAUACUCUCAUCAUCGTT against Olfr214 | -1.17
102 | GGUACCGGAGUCUGAAACATT against Drp2 | -2.53 (active)
103 | GGAGUUAAACAAACAGAGUTT against Psma6 | -0.855
104 | GGCCACAAAGACUCUGUGATT against Aamp | -2.25 (active)
105 | GGACCUAGAGGACUAUAAATT against P3h2 | 0.894
106 | GGACAGAACCAUCUGAAGGTT against Aldh18a1 | 1.43
107 | GGAGUUUGUAACCCUCCUGTT against Cabp7 | 1.07
108 | GCGGAUCUGCUUUUUGCACTT against Ttc14 | -0.105
